# A selection: hits, their analogues and other compounds. The true share with any hit is near 2.5%.
# EWS-Fli block = inhibitors of EWS/Fli oncoprotein transcriptional activity; A673 NR0B1-luciferase reporter, viability-normalised; inhibition, % at 12.6 µM; actives 0.67% (n = 350,000);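 active = mean inhibition of at least 50% after viability correction, with every replicate also passing that limit; inconclusive = mean reaches 50% but only one of two replicates passes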;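 note: firefly luciferase signal divided by Alamar Blue viability fluorescence both relative to DMSO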
# LGR2 inh = blocks bursicon-induced cAMP signaling via Drosophila LGR2. HEK293 LGR2, CRE-luciferase, bursicon-stimulated, 4 h. inhibition, % at 9.99 µM. actives 0.35% (n = 380,000). AID 720647;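 active = drop in luminescence signal, shown as inhibition above about 50% in the replicate tests, limit read from the data, passing the limit was not always enough; inconclusive = probably only some replicates passing the limit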;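 note: agonist challenge used bursicon conditioned medium at about half maximal strength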
# TWEAK Fn14 block = TWEAK-Fn14 signaling inhibition; AID 1159606; inhibition, % at 10 µM; TWEAK-stimulated Fn14 reporter cells, luciferase luminescence, 8 h; actives 2% (n = 360,000); in the data active = inhibition above about 50%
# TROY NFkB inh = inhibitors of TROY-dependent NF-kB signaling; AID 1347056; inhibition, % at 10 µM; Q293 LMP1-TROYcd NF-kB luciferase reporter, 4 h; actives 0.98% (n = 360,000);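 active = compounds whose plate-normalised and pattern-corrected inhibition of the luciferase reporter signal at the single screening dose is 50% or more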
# LMP1 NFkB inh = Epstein-Barr LMP1 NF-kappaB reporter inhibition. AID 504558. actives 0.69% (n = 350,000). LMP1-induced NF-kappaB luciferase reporter cells, luminescence. inhibition, % at 12.5 µM; in the data active = inhibition above about 41%; inconclusive = no clear call, values can overlap the other calls
# Numbers stand for hits; . = inactive; ? = inconclusive; / = not tested or not shown; ! = not active in a repeat.
SMILES,EWS-Fli block,LGR2 inh,TWEAK Fn14 block,TROY NFkB inh,LMP1 NFkB inh
COc1ccc(NS(=O)(=O)c2cc(NC(=O)CCSc3ccccc3)ccc2OC)cc1,/,.,58,.,.
CN(C)c1ccc(N=Nc2nccs2)cc1,.,85.6,79.4,.,.
CCN(CC)c1ccc(/C=N/NC(=O)Cc2cccs2)c(O)c1,.,.,.,.,.
CCOC(=O)c1c(C)[nH]c(C)c1C(=O)CSc1nc2ccccc2c(=O)n1-c1ccc(CC)cc1,/,.,50,.,.
Cc1ccc(S(=O)(=O)c2c(N)n(CCCO)c3nc4ccccc4nc23)cc1,/,/,.,64,.
C[C@H]1CN([C@@H](C)CO)C(=O)c2cccc(NC(=O)c3nc4ccccc4s3)c2O[C@@H]1CN(C)Cc1ccc(Cl)c(Cl)c1,.,.,/,/,/
C[C@@H]1CN([C@H](C)CO)C(=O)c2cc(NC(=O)CCCN(C)C)ccc2O[C@@H](C)CCCCO[C@H]1CN(C)Cc1ccc(C(F)(F)F)cc1,.,.,/,/,/
CN(C)CCCNC(=O)C[C@H]1C[C@H](C(=O)N2CCCCC2)[C@@]2(C)c3[nH]c4ccc(Cl)cc4c3CCN2C1=O,.,.,.,.,.
Cc1ccc(CN2C(=O)C(F)(F)Oc3ccccc32)cc1,.,.,.,.,/
COc1ccc(C2=Nn3c(nnc3-c3ccccc3Cl)SC2)cc1OCC1CC1,.,.,.,60.7,.
Cn1c(=O)c2cc(NC(=O)NCc3ccc(F)cc3)ccc2n1C/C=C/c1ccccc1,56.4,.,.,.,/
O=C(C=Cc1ccccc1)CC(c1ccccc1)N1CCOCC1 (stereo not given),59,.,92,.,.
O=C(O)CCc1ccc(-c2ccccc2)n1NC(=O)c1ccco1,/,.,.,.,.
C[C@H]1CCCCO[C@H](CN(C)C(=O)Nc2cccc3ccccc23)[C@@H](C)CN([C@@H](C)CO)C(=O)c2cc(NC(=O)NC3CCCCC3)ccc2O1,.,.,/,/,/
O=C(CN(c1cccc(Br)c1)S(=O)(=O)c1ccccc1)N/N=C/c1cc([N+](=O)[O-])ccc1O,.,.,.,52.1,.
O=C(NCCCn1ccnc1)C1CCN(S(=O)(=O)c2ccc(F)cc2)CC1,.,.,86,.,.
O=C(Nc1ccc(Cl)cc1)Nc1cccc(C(=O)O)c1,82,92,.,.,62
COc1cc(N)c(Cl)cc1C(=O)NC1CCN(Cc2ccccc2)CC1,.,.,.,.,92.4
N#Cc1cccc(-c2ccc(C3[C@@H]4CN(C(=O)C5CC5)C[C@H]3N4)cc2)c1 (stereo not given in full),.,89!,/,/,/
CCn1cc(Cl)c(C(=O)N2N=C(c3ccc4ccccc4c3)CC2c2ccccc2O)n1 (stereo not given),.,.,71.5,.,.
O=Cc1nccc2ccccc12,.,.,.,.,.
Oc1nc(Nc2ccc(F)cc2)sc1/C=C1\C=Nc2ccccc21,.,.,.,.,.
O=C(N[C@@H](Cc1ccccc1)C(=O)CCl)OCc1ccccc1,.,.,.,.,56
O=C(NNC1=NS(=O)(=O)c2ccccc21)c1ccc(Cl)cc1,.,.,.,.,.
O=C(Nc1ccccc1C(=O)Nc1nnc(C(F)(F)F)s1)c1ccccc1,.,.,86.8,58.6,.
SMILES,EWS-Fli block,LGR2 inh,TWEAK Fn14 block,TROY NFkB inh,LMP1 NFkB inh
CN(Cc1ccccc1)C(=O)c1cccc(NC(=O)Cc2ccc(NC(=O)C3CCN(C(=O)CCc4ccccc4)CC3)cc2)c1,.,.,84.7,56.5,.
CN(C[C@H]1N[C@@H](CO)[C@@H]1c1ccc(C2=CCCC2)cc1)C(=O)c1ccccn1,.,.,/,/,/
C[C@H]1CN([C@@H](C)CO)C(=O)c2cccc(NC(=O)c3cnccn3)c2O[C@H]1CN(C)C(=O)NC1CCCCC1,.,.,/,/,/
CCC1=Nc2cc(C(=O)NCc3ccco3)ccc2Sc2ccc(Cl)cc21,/,.,.,.,.
O=C(/C=C/Nc1ccc(Br)cc1F)c1ccco1,73,89,63,.,.
CO[C@H]1CN(C)C(=O)c2ccc(NC(C)=O)cc2OC[C@H](C)N(C(=O)c2cccnc2)C[C@@H]1C,.,.,/,/,/
CCc1ccc(-c2nc(CSCC(=O)N3CCN(c4ccccn4)CC3)c(C)o2)cc1,/,/,81,62,.
CN(C)c1ncnc2c1ncn2C1OC(CO)C(O)C1O (stereo not given),/,/,.,.,.
CCC(=O)N1C[C@H](C)[C@H](OC)CN(C)C(=O)c2ccc(NC(=O)c3cc(C)on3)cc2OC[C@H]1C,.,.,/,/,/
Cc1c(CCCl)c(Cl)n2c(nc3ccccc32)c1C#N,.,.,109,.,66
CCN(CC)S(=O)(=O)c1ccc(/C=C/C(=O)Nc2ccc(F)cc2F)cc1,.,.,75.9,.,.
CCCCC(=O)N(C)c1c(C)nc2ccc(C(=O)N3CCCCC3)cn12,.,99.7,.,.,/
CCOc1ccc(CN(CCC#N)C(=S)NC(=O)c2ccccc2)cc1,/,.,.,.,.
COC(=O)c1cc(C)nc2c1C(=O)C(=O)C=C2N1CCOCC1,73,60,103,.,.
Cc1cccc(S(=O)(=O)N2CCCCN3[C@H](CO)[C@H](c4ccc(C#C[C@H](C)O)cc4)[C@H]3C2)c1,.,.,/,/,/
COc1ccc(OC)c(NC(=O)c2cnc3n(c2=O)CCS3)c1,.,.,.,.,.
CC1=C(CO)C(=O)OC([C@@H](C)C2CC[C@H]3C4C[C@H]5O[C@]56[C@@H](O)C=CC(=O)[C@]6(C)C4CC[C@]23C)C1 (stereo not given in full),64,/,103,.,83
Nc1cccc(-c2nc3ccc(N)cc3s2)c1,/,/,78,.,.
CO[C@H]1CN(C)C(=O)c2cc(NS(=O)(=O)c3cccc(F)c3)ccc2OC[C@H](C)NC[C@H]1C,.,.,/,/,/
CNC[C@@H]1Oc2cc(C#CC3(O)CCCC3)ccc2S(=O)(=O)N([C@@H](C)CO)C[C@@H]1C,.,.,/,/,/
N=C1S/C(=C\c2ccc(-c3cccc(Cl)c3)o2)C(=O)N1c1nccs1,.,.,90,.,.
COc1cccc(S(=O)(=O)N(C)C[C@H]2Oc3ncc(-c4cccc(C(=O)N(C)C)c4)cc3C(=O)N([C@@H](C)CO)C[C@H]2C)c1,.,.,/,/,/
CC(C)NC(=O)Nc1ccc2c(c1)C(=O)N(C)[C@H]1CC[C@@H](CC(=O)NCC3CCCCC3)O[C@H]1CO2,.,.,/,/,/
CCN(CC)c1ccc2cc(C(N)=O)c(=O)oc2c1,.,.,.,.,.
CN(C)C(=O)c1cccc(-c2ccc([C@H]3[C@@H](CO)N4C(=O)CN(C(=O)Cc5ccccc5)C[C@@H]34)cc2)c1,.,.,/,/,/
N#C[C@@H]1[C@@H](c2ccccc2-c2cccc(F)c2)[C@H](CO)N1C(=O)NC1CCCC1,.,.,/,/,/
CSCC[C@@H](C(=O)Nc1ccc2c(c1)OCCO2)N1Cc2ccccc2C1=O,.,.,.,.,.
N#Cc1ccccc1NC(=O)CSc1nnc(-c2ccccc2)n1-c1ccccc1,/,/,.,.,.
